3T3 cytotox = kills NIH 3T3 cells; NIH 3T3 viability, CellTiter-Glo ATP luminescence, 48-72 h; Potency, µM (top dose mostly 96.7 µM), for the others: top-dose activity change, negative = cytotoxicity, usual class: inhibitors; 94,000 tested, 4.3% active; AID 1345082; active means well fitted curve in the direction sought with a large enough effect; inconclusive means small, poorly fitted or top-dose-only effect, or another doubt; inactive means no such curve, though single readings can be large; an effect the other way counts as inactive or inconclusive; further: on the % scale 0 is the no-effect control and ±100 the full control effect; nearly all actives have a fitted effect of over 55% in size
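NIH 3T3 cells at 400 cells/well received 23 nL of compound by pintool and were incubated 48 or 72 h at 37 °C. Viability was read as ATP-coupled CellTiter-Glo luminescence.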
HEK cytotox = kills HEK 293 cells; AID 1345083; HEK 293 viability, ATP luminescence (CellTiter-Glo), 48-72 h; Potency, µM (doses to about 115 µM), for inactives: top-dose activity change, negative = cytotoxicity, hits mostly inhibitors; 94,000 tested, 6.6% active; active means well fitted curve in the direction sought with a large enough effect; inconclusive means small, poorly fitted or top-dose-only effect, or another doubt; inactive means no such curve, though single readings can be large; an effect the other way counts as inactive or inconclusive; further: on the % scale 0 is the no-effect control and ±100 the full control effect; nearly all actives have a fitted effect of over 60% in size
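Read-out: CellTiter-Glo ATP luminescence. Cells: HEK 293, 250 cells/well. Exposure: 48 or 72 hr, 37 degree Celsius.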
hNpr1 antagonist = antagonists of human natriuretic peptide receptor Npr1 | P16066 | HEK293 hNpr1 GloSensor cGMP, ANP-stimulated luminescence | Potency, µM (series often up to 46.3 µM), without a hit: at the highest dose activity change, negative = inhibition, usual class: inhibitors | 76,000 tested, 1.6% active | AID 1347048; further: on the % scale 0 is the no-effect control and ±100 the full control effect; nearly all actives have a fitted effect of over 60% in size
Target sequence (P16066 whole entry, looked up): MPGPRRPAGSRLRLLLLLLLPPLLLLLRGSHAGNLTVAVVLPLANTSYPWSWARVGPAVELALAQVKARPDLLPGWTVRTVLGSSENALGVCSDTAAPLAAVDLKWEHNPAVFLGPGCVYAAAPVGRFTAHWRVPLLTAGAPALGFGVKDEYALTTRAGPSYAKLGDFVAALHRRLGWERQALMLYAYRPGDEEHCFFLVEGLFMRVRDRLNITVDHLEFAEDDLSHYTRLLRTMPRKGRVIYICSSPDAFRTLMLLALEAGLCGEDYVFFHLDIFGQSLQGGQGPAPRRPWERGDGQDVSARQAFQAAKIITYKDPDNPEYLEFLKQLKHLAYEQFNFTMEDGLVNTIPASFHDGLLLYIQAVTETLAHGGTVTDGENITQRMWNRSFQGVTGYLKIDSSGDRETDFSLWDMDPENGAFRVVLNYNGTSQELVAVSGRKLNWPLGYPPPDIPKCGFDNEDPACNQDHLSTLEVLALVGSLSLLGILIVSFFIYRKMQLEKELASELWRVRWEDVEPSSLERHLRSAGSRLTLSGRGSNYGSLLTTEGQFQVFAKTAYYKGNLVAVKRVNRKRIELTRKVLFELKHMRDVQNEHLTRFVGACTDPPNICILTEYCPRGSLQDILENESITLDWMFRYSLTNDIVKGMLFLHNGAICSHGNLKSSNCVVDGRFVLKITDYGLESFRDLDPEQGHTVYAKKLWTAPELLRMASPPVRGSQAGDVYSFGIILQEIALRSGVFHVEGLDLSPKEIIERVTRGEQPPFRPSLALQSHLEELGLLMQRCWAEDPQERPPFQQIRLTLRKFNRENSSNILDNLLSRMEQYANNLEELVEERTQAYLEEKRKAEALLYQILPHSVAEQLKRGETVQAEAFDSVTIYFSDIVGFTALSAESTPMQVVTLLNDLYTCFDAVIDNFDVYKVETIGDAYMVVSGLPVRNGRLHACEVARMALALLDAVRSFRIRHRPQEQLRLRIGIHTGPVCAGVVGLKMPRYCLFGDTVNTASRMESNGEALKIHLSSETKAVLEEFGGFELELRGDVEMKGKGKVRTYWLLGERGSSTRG
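HEK293 cells stably expressing human Npr1 and cGMP GloSensor pGS-40F, loaded 2 h with 2% GloSensor reagent, given compound 30 min at room temperature. Luminescence read before and 20 min after 0.1 nM hNppA.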
Luciferase inh = inhibitors of firefly (Photinus pyralis) luciferase; P08659; purified P. pyralis luciferase, luminescence, biochemical; Potency, µM (highest dose often 115 µM), hits mostly inhibitors; 76,000 tested, 2.5% active; active means well fitted curve in the direction sought with a large enough effect; inconclusive means small, poorly fitted or top-dose-only effect, or another doubt; inactive means no such curve, though single readings can be large; an effect the other way counts as inactive or inconclusive; further: on the % scale 0 is the no-effect control and ±100 the full control effect; nearly all actives have a fitted effect of over 65% in size
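Purified P. pyralis luciferase (10nM final) in 50mM Tris acetate pH 7.5, 10mM Mg acetate, 0.01% Tween-20, 0.05% BSA with 10uM D-luciferin and 10uM ATP. Compounds titrated qHTS. Luminescence imaged on CCD.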
NPR1 antag cnf = confirmation of human Npr1 natriuretic peptide receptor antagonists | shares compounds with hNpr1 antagonist | HEK293 hNpr1 cGMP GloSensor luminescence, ANP-stimulated | Potency, µM (top dose mostly 57.6 µM), for inactives: at the highest dose activity change, negative = inhibition, usual class: inhibitors | 1,400 tested, 76% active | AID 1347044; further: nearly all actives have a fitted effect of over 70% in size
Npr2 selectivity = antagonizes human Npr2, subtype selectivity check; shares compounds with hNpr1 antagonist; HEK293 hNpr2 GloSensor cGMP luminescence, CNP-stimulated; Potency, µM (titrated, usually from 57.6 µM), for the others: at the top dose activity change, negative = inhibition, hits mostly inhibitors; 1,400 tested, 67% active; AID 1347046; further: nearly all actives have a fitted effect of over 70% in size
FLuc inh counter = counter-screen for Npr1 antagonists: firefly luciferase inhibitors; shares compounds with hNpr1 antagonist; Potency, µM (highest dose often 57.6 µM), without a hit: top-dose activity change, negative = inhibition, most hits filed as inhibitors; purified FLuc enzyme, luminescence, Km substrate; 1,400 tested, 0.7% active; active means well fitted curve in the direction sought with a large enough effect; inconclusive means small, poorly fitted or top-dose-only effect, or another doubt; inactive means no such curve, though single readings can be large; an effect the other way counts as inactive or inconclusive; further: 0% is about no effect
GloSensor ctrl = control cell line activity, Npr1 antagonist counter-screen; shares compounds with hNpr1 antagonist; HEK293 GloSensor cGMP, SNP-stimulated, luminescence; Potency, µM (series often up to 57.6 µM), for the others: top-dose activity change, negative = inhibition, hits mostly inhibitors; 1,400 tested, 69% active; further: on the % scale 0 is the no-effect control and ±100 the full control effect; nearly all actives have a fitted effect of over 70% in size
Numbers without * were called inactive; [ ] = another dose, or the depositor's remark. Shown are actives, neighbours in structure and some others; about 11% of the full set was active somewhere. Unless noted, the call rests on the fitted dose curve. Potency means the concentration at half of the fitted maximal effect.

How did CC1(C)[C@H](Cc2cc(CCO)on2)C[C@@H]1NC1CCOCC1 do in these assays?
3T3 cytotox: -5.3%[174 µM]; HEK cytotox: -23.5%[172 µM]; hNpr1 antagonist: 7.4%[70.6 µM]; Luciferase inh: inactive

Results for O=C(Nc1cccc(Cl)c1)c1ccc2oc(-c3ccccn3)nc2c1 ?
3T3 cytotox: -24.0%; HEK cytotox: inconclusive

What do the screens show for `O=C(c1ccccc1F)N1CCC(n2cc(-c3nc(-c4ccccc4)no3)nn2)C1` (stereo unspecified)?
3T3 cytotox: inconclusive; HEK cytotox: inconclusive; hNpr1 antagonist: 14.1µM*; Luciferase inh: inactive; NPR1 antag cnf: 21.7µM*; Npr2 selectivity: 21.7µM*; FLuc inh counter: -13.1%; GloSensor ctrl: 17.2µM*

What do the screens show for `COc1ccc(C(=O)N2CCC(n3cc(-c4nc(-c5ccccc5)no4)nn3)C2)cc1F` (stereo unspecified)?
3T3 cytotox: -25.8%; HEK cytotox: inconclusive; hNpr1 antagonist: inconclusive; Luciferase inh: inconclusive

How did COc1ccc(OCC(=O)N2CCC(Cc3nc(-c4ccc(OC)cc4)no3)CC2)cc1 do in these assays?
3T3 cytotox: 14.1µM*; HEK cytotox: 12.6µM*; hNpr1 antagonist: 10µM*; Luciferase inh: inactive; NPR1 antag cnf: 10.9µM*; Npr2 selectivity: 13.7µM*; FLuc inh counter: -1.7%; GloSensor ctrl: 12.2µM*

How did COc1ccccc1Nc1ncc2c(n1)CN(C(=O)c1cccc(N(C)C)c1)CCN2 do in these assays?
3T3 cytotox: -28.3%[138 µM]; HEK cytotox: 79.4µM*; hNpr1 antagonist: 22.4µM*; Luciferase inh: inactive; NPR1 antag cnf: 31.4µM*; Npr2 selectivity: 35.3µM*; FLuc inh counter: 0.2%[86.2 µM]; GloSensor ctrl: 25µM*

How did Cc1ccc(C2Cn3nnc(-c4noc(-c5ccoc5)n4)c3CO2)cc1 (stereo unspecified) do in these assays?
3T3 cytotox: inactive; HEK cytotox: 14.2%; hNpr1 antagonist: inconclusive; Luciferase inh: inactive; NPR1 antag cnf: inconclusive; Npr2 selectivity: inconclusive; FLuc inh counter: 0.2%; GloSensor ctrl: -3.5%

How did Cc1ccc(N2Cc3c(ncnc3N3CCN(c4ncccn4)CC3)N(C)CC2=O)cc1 do in these assays?
3T3 cytotox: -10.2%; HEK cytotox: -20.3%; hNpr1 antagonist: 1.4%; Luciferase inh: inactive

What do the screens show for `CC(C)Cc1cn(CC2CCCN(C(=O)NC3CCCCCC3)C2)nn1` (stereo unspecified)?
3T3 cytotox: inconclusive; HEK cytotox: inconclusive; hNpr1 antagonist: 10µM*; Luciferase inh: inactive; NPR1 antag cnf: 17.2µM*; Npr2 selectivity: 17.2µM*; FLuc inh counter: 1.2%; GloSensor ctrl: 12.2µM*

Results for CCC(=O)N1CCCCCCNC(=O)[C@@H]2C[C@@H](C(=O)N3CCN(c4ccccn4)CC3)C[C@@H]21 ?
3T3 cytotox: inconclusive; HEK cytotox: 0.8%; hNpr1 antagonist: -9.2%; Luciferase inh: inactive

What do the screens show for `CCC(C)C1=NS(=O)(=O)c2cc(NC(=O)c3ccco3)ccc2N1c1ccccc1` (stereo unspecified)?
3T3 cytotox: -29.5%; HEK cytotox: inconclusive; hNpr1 antagonist: 2.4%; Luciferase inh: inactive

What do the screens show for `Clc1ccc(CN2CCC3(CC2)CC(c2cccnc2)=NO3)cc1`?
3T3 cytotox: -22.1%; HEK cytotox: inconclusive; NPR1 antag cnf: 27µM*; Npr2 selectivity: inconclusive; FLuc inh counter: 4.2%; GloSensor ctrl: 24.1µM*

What do the screens show for `Cc1cccc2nc(C(=O)N3CCCC(c4[nH]ncc4-c4ccccc4)C3)cn12` (stereo unspecified)?
3T3 cytotox: inconclusive; HEK cytotox: inconclusive; hNpr1 antagonist: inconclusive; Luciferase inh: inactive; NPR1 antag cnf: inconclusive; Npr2 selectivity: inconclusive; FLuc inh counter: -2.4%; GloSensor ctrl: 7.7%

Assay outcomes (PubChem BioAssay)
